Laboratory results published in PubChem BioAssay AID1851 (National Center for Advancing Translational Sciences (NCATS), 2009).
In all, about 16,000 compounds went through this assay and about 2,600 (16%) were called active. Roughly 20% stayed inconclusive and do not appear here. Calls follow the shape of the dose curve; as a rule, active = well fitted curve in the direction sought with a large enough effect; inconclusive = small, poorly fitted or top-dose-only effect, or effect the other way; inactive = no such curve, though single readings can be large or run the other way. Only a sample is shown.

Target: Cytochrome P450 2D6 (Homo sapiens) (UniProt P10635)
Sequence (P10635 whole entry, looked up): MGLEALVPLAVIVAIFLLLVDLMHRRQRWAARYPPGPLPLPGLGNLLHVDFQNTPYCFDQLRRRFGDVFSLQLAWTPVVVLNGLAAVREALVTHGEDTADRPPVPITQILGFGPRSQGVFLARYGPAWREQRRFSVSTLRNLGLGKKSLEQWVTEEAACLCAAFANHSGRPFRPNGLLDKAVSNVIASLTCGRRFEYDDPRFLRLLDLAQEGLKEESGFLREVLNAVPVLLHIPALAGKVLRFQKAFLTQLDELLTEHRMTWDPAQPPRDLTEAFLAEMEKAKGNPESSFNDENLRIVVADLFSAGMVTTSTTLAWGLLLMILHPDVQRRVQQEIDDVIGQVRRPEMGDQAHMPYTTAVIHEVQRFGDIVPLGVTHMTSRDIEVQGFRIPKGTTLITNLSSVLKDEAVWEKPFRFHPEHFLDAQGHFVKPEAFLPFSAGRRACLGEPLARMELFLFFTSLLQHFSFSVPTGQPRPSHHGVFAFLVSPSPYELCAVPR
Experiment: Cytochrome panel assay with activity outcomes
Details: recombinant CYP, pro-luciferin dealkylation, luminescence, p450-cyp2d6; series mostly up to 57.1 µM
% is scaled to controls: 0 for no effect and ±100 for the full control effect.

| Compound | AC50 | activity, negative = inhibition |
| --- | --- | --- |
| COc1ccc(N2CCN(CCNC(=O)C3CCN(S(=O)(=O)c4cccs4)CC3)CC2)cc1 | inactive |  |
| Cc1ccc(OC(=O)c2oc3ccc(F)cc3c2C)c(C)c1 | inactive |  |
| CC(=O)Nc1cccc(C(=O)OCc2ccc(C(=O)Oc3ccc(Cl)cc3)cc2)c1 | inactive |  |
| NOCC(=O)O | inactive |  |
| CN1CCC2(CC1)CCN(C(=O)c1ccncc1)CC2 | inactive |  |
| O=S(=O)(Nc1ccc(Cc2ccncc2)cc1)c1ccc(Br)cc1 | 0.631 µM (active) |  |
| C[C@H](O)[C@H](O)[C@@H]1CNc2nc(N)[nH]c(=O)c2N1 | inactive |  |
| CCOc1cc(C)ccc1OCc1nnc(SCC(=O)c2cccc([N+](=O)[O-])c2)n1C | inactive |  |
| Cn1cc(C(=O)c2cccc(Cl)c2Cl)cc1C(=O)O | inactive |  |
| CC1CCN(c2ccc(/C=N/n3nnnc3N)cc2[N+](=O)[O-])CC1 | inactive |  |
| O=C(O)CCCSc1ccccc1 |  | 0.436% [at 11.4 µM] (inactive) |
| COc1ccc(NC(=O)CSc2nnc(C3CC3)n2-c2ccccc2)cc1 | inactive |  |
| O=C(CSc1nnc(Cn2nnc3ccccc32)o1)Nc1cccc(Cl)c1 | 12.6 µM (active) |  |
| C=CCn1c(SCC(=O)N2CCc3ccccc3C2)nc2ccccc2c1=O | 15.8 µM (active) |  |
| Fc1ccc(-c2cn3cc(C(F)(F)F)cc(Cl)c3n2)cc1 | inactive |  |
| CCC(=O)NC(NCC1CCCO1)C(Cl)(Cl)Cl (configuration not stated) | inactive |  |
| Nc1nc(SCc2ccc([N+](=O)[O-])cc2)c2ncn([C@@H]3O[C@@H](CO)[C@@H](O)[C@H]3O)c2n1 | inactive |  |
| Cc1cc(C)c(O)c(Cc2cccc(Cc3cc(C)cc(C)c3O)c2O)c1 |  | 12.6% [at 11.4 µM] (inactive) |
| Cc1ccc(NC(=S)NC2CCCC2)cc1 | inactive |  |
| COc1ccc(O[C@H]2C=C[C@@H](c3ccccc3)O[C@@H]2CON=C(C)C)cc1 |  | -3.07% [at 11.4 µM] (inactive) |
| COc1ccc(COC(=O)N/N=C2/C[C@@H](O)[C@@H](O)[C@@H]3[C@H]4C(=O)N(c5ccc(F)cc5F)C(=O)[C@@H]4CC[C@@H]23)cc1 |  | -3.12% [at 11.4 µM] (inactive) |

| Compound | AC50 | activity, negative = inhibition |
| --- | --- | --- |
| Fc1ccc2nc3[nH]c4ccccc4c3nc2c1 | inactive |  |
| CC1=NN(c2ccccc2)C(=O)[C@@H]1N=Nc1ccc(S(N)(=O)=O)cc1 |  | 8.14% [at 11.4 µM] (inactive) |
| CCC(=O)Nc1nonc1-c1nc2ccccc2n1N(C(=O)CC)C(=O)CC | inactive |  |
| CN(C)C(=O)c1ccc(-c2ccc3ncnc(NCCN4CCOCC4)c3c2)cc1 | inactive |  |
| C=CCSC[C@@H]1Nc2cc(Cl)c(S(N)(=O)=O)cc2S(=O)(=O)N1 | inactive |  |
| N#Cc1c(-c2ccccc2)nc(-c2ccccc2)[nH]c1=O | inactive |  |
| COc1cccc(N2CCN(C(=S)Nc3cccc(C)c3)CC2)c1 | inactive |  |
| COc1ccc(NC2=NC(=S)N(c3ccc(C)cc3)C23CCCCC3)cc1 | inactive |  |
| CCc1cc2c(nc1CC)CCN(CC/C(C)=N/O[C@@H](C)c1cn([C@H](CO)Cc3ccccc3)nn1)C2 |  | 2.14% [at 11.4 µM] (inactive) |
| COn1c(SCc2cccc(Cl)c2)nc2ccccc2c1=O | 0.891 µM (active) |  |
| Cc1nc(SCC(=O)c2ccc(F)cc2)c([N+](=O)[O-])[nH]1 | 10 µM (active) |  |
| Cc1ncc([N+](=O)[O-])n1CC(=O)NCc1ccccc1 | inactive |  |
| Cc1ccc2nc(SCC(=O)Nc3nnc(SCC(N)=O)s3)[nH]c2c1 | inactive |  |
| Cc1ccc(-n2nc(C)c3c2OC(N)=C(C#N)C3c2ccco2)cc1 (configuration not stated) | inactive |  |
| O=C(N/N=C/c1ccccn1)c1ccco1 | inactive |  |
| O=C(O)/C=C\C(=O)Nc1ccc2c(c1)-c1ccccc1C2 |  | 8.73% [at 11.4 µM] (inactive) |
| COc1ccc(/C(O)=C2/C(=O)C(=O)N(Cc3cccnc3)C2c2ccco2)cc1OC (configuration not stated) | inactive |  |
| CC1CN(C(=S)NC(=O)c2ccc([N+](=O)[O-])cc2)CC(C)O1 (configuration not stated) | inactive |  |
| COCC(=O)N1CCC2(CCN(Cc3ccccc3OC)CC2)CC1 | 15.8 µM (active) |  |
| CCCC[C@@H]1C[C@H]1C(NC(=O)Cc1ccccc1)c1ccc(-c2ccccc2)cc1 (some centres not stated) | inactive |  |
| CCCCn1nc2cc(C(=O)NCC3CC3)ccc2c1OCC | inactive |  |

| Compound | AC50 | activity, negative = inhibition |
| --- | --- | --- |
| CN[C@]1(C)[C@@H]2CC[C@@H](C2)C1(C)C | inactive |  |
| CC[C@H](NC(C)C)[C@H](O)c1ccc(O)c(O)c1 | 10 µM (active) |  |
| CC(C)(C)NS(=O)(=O)c1ccc(NC(=O)C(Sc2ccccc2)c2ccccc2)cc1 (configuration not stated) | 3.55 µM (active) |  |
| Cn1c([N+](=O)[O-])cnc1CN1CCN(CCO)CC1 |  | 10.5% [at 11.4 µM] (inactive) |
| CC(=O)NCCNc1cc(-c2ccccc2C)ncn1 | inactive |  |
| OC[C@@H](O)CNc1ncnc2ccccc12 |  | 3.48% [at 11.4 µM] (inactive) |
| O=C(NNC(=O)c1cc2cc3ccccc3nc2s1)c1cccc(Cl)c1 | inactive |  |
| CC(=O)Nc1ccc2c(c1)OCCOCCOc1cc(NC(C)=O)ccc1OCCOCCOCCO2 | inactive |  |
| CNc1nc(C)cc(C)c1S(=O)(=O)c1ccc(Cl)cc1 | inactive |  |
| COC(=O)C1CCC(C)(C(=O)Nc2ccccc2)C1(C)C (configuration not stated) | inactive |  |
| O=C(O)c1cc2cc(Cl)ccc2oc1=O | inactive |  |
| CC1=Nc2ccccc2/C1=C\c1nc(-c2ccc(C(F)(F)F)cc2)oc1O | inactive |  |
| COc1ccc(O[C@H]2C=C[C@@H](c3ccccc3)O[C@@H]2CO/N=C(\C)CCN2CCc3nc(-c4ccccc4)c(-c4ccccc4)cc3C2)cc1 |  | -14.1% [at 11.4 µM] (inactive) |
| NCC[C@H](O)C(=O)N[C@H]1C[C@@H](N)[C@@H](O[C@H]2O[C@@H](CN)[C@@H](O)[C@@H](O)[C@@H]2O)[C@@H](O)[C@@H]1O[C@H]1O[C@@H](CO)[C@@H](O)[C@@H](N)[C@@H]1O |  | 3.98% [at 25.6 µM] (inactive) |
| Cc1cccc(C(=O)O/N=C(\N)c2cccc([N+](=O)[O-])c2)c1 | inactive |  |
| CN(C)CCNc1ncnc2c1sc1nc(N3CCOCC3)c3c(c12)CC(C)(C)SC3 | inactive |  |
| Cn1cc(-c2nc3cnc(N4CCOCC4)nc3n(CCC#N)c2=O)c2ccccc21 | inactive |  |
| CN(C)c1cc[n+](CC(=O)Nc2cc(C(F)(F)F)ccc2Cl)cc1 | 0.126 µM (active) |  |
| CCCN[C@@H](C)C(=O)Nc1c(C)csc1C(=O)OC | inactive |  |
| COc1ccc(OC)c(C2N(c3cc(C)on3)C(=O)C3CCCN32)c1 (configuration not stated) | inactive |  |
